Here are results for 29 compounds from PubChem BioAssay.

Active and inactive are the calls of the source.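 The calls were made as follows, unless noted: active = z-score of at least 1.8 in each of two replicates, scored against plate mean and spread of sample wells; inactive = the rest.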

The nature of assay [1]: survival rescue of mitochondrial mutant cells in low glucose, primary screen, MELAS cybrids, Rieske KO mouse fibroblasts, CellTiter-Glo (AID 1508586;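 active = mean z-score across replicates of 1.96 or higher in either the MELAS or the Rieske mutant cell line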;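 also: test concentration not given here; z relative to plate mean and SD of compound and empty wells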).
Assay [2] can be described thus: viability rescue of complex I mutant cybrids, primary screen, cell-based, galactose medium, ATP luminescence (AID 1645843).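 Also: positive z means more ATP and so rescue of galactose-driven cybrid death.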 Conditions: complex I mutant cybrid cells, 72 h, stronger effect = higher value.
The mark [3] stands for this setting: MELAS cybrid survival, CellTiter-Glo 48 h, stronger effect = higher value.
Where [4] appears, read: Rieske KO mouse fibroblast survival, CellTiter-Glo 72 h.

For `CN1CCN(S(=O)(=O)c2cc(C(=O)NCCc3ccccn3)cc(-c3ccccc3)c2)CC1`, the z-score is -0.308 (inactive) in assay [1] (setting [3]), -0.279 in assay [1] (setting [4]) and -0.695 (inactive) in assay [2].

For the compound `CC(C)=CCNc1cc(C(=O)NCc2cn3ccccc3n2)cc(S(=O)(=O)NC(C)C)c1`, the z-score in assay [1] (setting [3]) was -0.403 (inactive); in assay [1] (setting [4]) it was -0.764; in assay [2] it was -0.5 (inactive).

As for `O=C(NCc1ccccn1)c1cc(NCC2CC2)cc(S(=O)(=O)N2CCCC2)c1`, the z-score in assay [1] (setting [3]) was -0.201 (inactive); in assay [1] (setting [4]), -0.67; in assay [2] it was 0.59 (inactive).

As for `Cc1nnc(CN(C)C(=O)c2cc(-c3ccc(C)s3)cc(S(=O)(=O)N3CCOCC3)c2)o1`, the z-score is -0.234 (inactive) in assay [1] (setting [3]), -0.11 in assay [1] (setting [4]) and 0.29 (inactive) in assay [2].

On to `Cc1ccc(N2CCN(C3CCc4c(c(C(=O)N5CCSCC5)nn4C)C3)CC2)c(C)c1` (configuration not stated), for which the results for the z-score in assay [1] (setting [3]), in assay [1] (setting [4]) and in assay [2] were -0.0351 (inactive), -0.612 and 0.195 (inactive), respectively.

Turning to `CN(C)C(=O)c1nn(Cc2ccccc2)c2c1CN(C(=O)C1CC(=O)Nc3ccccc31)CC2` (configuration not stated), the z-score was -0.404 (inactive) in assay [1] (setting [3]), -0.253 in assay [1] (setting [4]) and 0.725 (inactive) in assay [2].

For `CN1CCCC1CCNC(=O)[C@H]1CNC[C@@H](COc2cccc(F)c2)C1` (some centres not stated), the figures for the z-score in assay [1] (setting [3]), in assay [1] (setting [4]) and in assay [2] were -0.0942 (inactive), 0.269 and 1.83 (inactive), respectively.

On to `CCn1nc(C(=O)N2CCCC2)c2c1CCC(NCCC1=CCCCC1)C2` (configuration not stated), for which the z-score was 1.1 (inactive) in assay [1] (setting [3]), -0.76 in assay [1] (setting [4]) and -1.23 (inactive) in assay [2].

`CCCCNC(=O)[C@@H]1C[C@H](CN2CCOCC2)CN(Cc2ccc3ccccc3c2)C1`: the z-score in assay [1] (setting [3]) was 0.321 (inactive); in assay [1] (setting [4]), 0.627; in assay [2], -0.385 (inactive).

Regarding `CCN(CC)CCNC(=O)c1cc(-c2cc(C)cs2)cc(S(=O)(=O)N2CCOCC2)c1`, the z-score in assay [1] (setting [3]) is -0.44 (inactive); in assay [1] (setting [4]), -0.00741; in assay [2] it was 1.25 (inactive).

For the compound `CC(C)NS(=O)(=O)c1cc(NC2CCCCC2)cc(C(=O)NC2Cc3ccccc3C2)c1`, the z-score in assay [1] (setting [3]) is -0.22 (inactive); in assay [1] (setting [4]) it was -0.431; in assay [2], -0.045 (inactive).

Consider `O=C1N[C@@H](COCc2ccccc2)C(=O)N2C[C@@H](NCc3cnn(-c4cccc(F)c4)c3)C[C@@H]12`, for which the z-score in assay [1] (setting [3]) was 1.94 (inactive); in assay [1] (setting [4]), -0.436; in assay [2] it was -0.845 (inactive).

Consider `COC(=O)c1c(NC(C)=O)c2cc(NCc3sccc3C)cnc2n1CC1CCCO1` (configuration not stated), for which the z-score is 0.213 (inactive) in assay [1] (setting [3]), 0.989 in assay [1] (setting [4]) and -0.82 (inactive) in assay [2].

Turning to `NCCCC[C@@H]1NC(=O)[C@@H]2C[C@H](NCc3nc(-c4ccccc4)cs3)CN2C1=O`, the z-score was -0.0314 (inactive) in assay [1] (setting [3]), 0.0831 in assay [1] (setting [4]) and -0.77 (inactive) in assay [2].

`Cc1cc(-c2cc3c(n(Cc4cccnc4)c2=O)CCN(C(=O)C2Cc4ccccc4O2)C3)ccc1F` (configuration not stated): the figures for the z-score in assay [1] (setting [3]), in assay [1] (setting [4]) and in assay [2] were -0.406 (inactive), 1.95 and -0.785 (inactive), respectively.

In the case of `CC(C)CNc1cc(C(=O)NC2Cc3ccccc3C2)cc(S(=O)(=O)NC(C)C)c1`, the z-score in assay [1] (setting [3]) was 0.0668 (inactive); in assay [1] (setting [4]) it was -0.0556; in assay [2], -1.6 (inactive).

In the case of `CCN1C(=O)N(CCc2ccccc2)C2(CCN(Cc3cnn(-c4ccccc4OC)c3)CC2)C1=O`, the z-score in assay [1] (setting [3]) is 0.108 (inactive); in assay [1] (setting [4]), 0.254; in assay [2], -0.37 (inactive).

With `O=c1c(-c2ccccc2Cl)cc2c(n1Cc1ccncc1)CCN(Cc1ccnc3ccccc13)C2`, the z-score in assay [1] (setting [3]) is -0.09 (inactive); in assay [1] (setting [4]) it was -0.0903; in assay [2] it was 0.915 (inactive).

As to `CC(C)CNC(=O)[C@@H]1C[C@H](CN2CCOCC2)CN(Cc2ccncc2)C1`, the z-score in assay [1] (setting [3]) was -0.456 (inactive); in assay [1] (setting [4]), -0.738; in assay [2], -0.6 (inactive).

`CCCn1nc(C(=O)N2CCCCC2)c2c1CCC(NCc1cccnc1)C2` (configuration not stated): the z-score in assay [1] (setting [3]) was -0.0243 (inactive); in assay [1] (setting [4]), -0.185; in assay [2], -1.06 (inactive).

As to `CC(C)NS(=O)(=O)c1cc(NCc2cnn(C)c2)cc(C(=O)NCc2cn3ccccc3n2)c1`, the z-score was -0.615 (inactive) in assay [1] (setting [3]), -0.511 in assay [1] (setting [4]) and 1.27 (inactive) in assay [2].

Regarding `COC1CN(C(=O)Cn2nc(-c3ccccc3)c3ccccc3c2=O)CC(=O)N(Cc2ccccc2)C1` (configuration not stated), the z-score in assay [1] (setting [3]) was -0.199 (inactive); in assay [1] (setting [4]) it was 0.0204; in assay [2], 1.58 (inactive).

As to `CC(C)CCN1C(=O)N(CC(N)=O)C(=O)C12CCN(Cc1nc3ccccc3s1)CC2`, the z-score in assay [1] (setting [3]) is -0.288 (inactive); in assay [1] (setting [4]), -0.574; in assay [2], 0.225 (inactive).

Regarding `Cc1[nH]cnc1CNc1cc(C(=O)Nc2cccc(N(C)C)c2)cc(S(=O)(=O)N2CCCC2)c1`, the values for the z-score in assay [1] (setting [3]), in assay [1] (setting [4]) and in assay [2] were -0.329 (inactive), -0.954 and 0.055 (inactive), respectively.

Consider `CC(C)Cn1nc(C(=O)N2CCOCC2)c2c1CCC(NCc1ccc(F)cc1)C2` (configuration not stated), for which the z-score in assay [1] (setting [3]) is 0.123 (inactive); in assay [1] (setting [4]) it was -0.12; in assay [2] it was 0.625 (inactive).

Turning to `O=C(c1nn(Cc2ccccn2)c2c1CN(C/C=C/c1ccco1)CC2)N1CCc2ccccc2C1`, the z-score in assay [1] (setting [3]) was -0.442 (inactive); in assay [1] (setting [4]), -0.213; in assay [2], -0.345 (inactive).

Turning to `COc1cccc2ccc(CN3CCC4(CC3)C(=O)N(CCc3ccccc3)C(=O)N4C)nc12`, the z-score in assay [1] (setting [3]) was -0.413 (inactive); in assay [1] (setting [4]) it was 1.51; in assay [2], 0.055 (inactive).

`O=C(Oc1ccccc1)N1CCN2C(=O)[C@@H]3C[C@@H](O)CN3C(=O)[C@H]2C1`: the z-score in assay [1] (setting [3]) was 1.95 (inactive); in assay [1] (setting [4]), -0.267; in assay [2] it was -0.655 (inactive).

With `C=CCn1nc(C(=O)N2CCCCCC2)c2c1CCC(NCc1cc(-c3ccccc3)on1)C2` (configuration not stated), the z-score in assay [1] (setting [3]) was -0.0315 (inactive); in assay [1] (setting [4]), 0.236; in assay [2] it was -1.62 (inactive).
